Test results as given in PubChem BioAssay (EPA / NIEHS).
The source made the active and inactive calls. The calls were made as follows: active = hit-call score of the fitted dose curve at least 0.9, where 1 is the maximum; inactive = score below 0.9.

target: CCAAT/enhancer-binding protein beta (Homo sapiens) (UniProt P17676); assay: ATG_C_EBP_CIS: Attagene CIS-FACTORIAL HepG2 Assay for human CCAAT/Enhancer Binding Protein (C/EBP) beta (AID 2282927); details: HepG2 Attagene cis-factorial transcription factor reporter; actives raise or lower the signal
Protocol: ATG_CIS is a cell-based, multiplexed-readout assay that uses HepG2, a human liver cell line, with measurements taken at 24 hours after chemical dosing in a 24-well plate.ATG_C_EBP_CIS is one of 52 assay component(s) measured or calculated from the ATG_CIS assay. It is designed to make measurements of mRNA induction, a form of inducible reporter, as detected with fluorescence intensity signals by Reverse transcription polymerase chain reaction (RT-PCR) and Capillary electrophoresis technology.Data from the assay component ATG_C_EBP_CIS was analyzed into 1 assay endpoint. This assay endpoint, ATG_C_EBP_CIS, was analyzed with bidirectional fitting relative to DMSO as the negative control and baseline of activity. Using a type of inducible reporter, measures of mRNA for gain or loss-of-signal activity can be used to understand the reporter gene at the transcription factor-level as they relate to the gene CEBPB. Furthermore, this assay endpoint can be referred to as a primary readout, because this assay has produced multiple assay endpoints where this one serves a reporter gene function. To generalize the intended target to other relatable targets, this assay endpoint is annotated to the dna binding intended target family, where the subfamily is basic leucine zipper.
Human liver HepG2 cells are transiently transfected with multiple reporter transcription units (MRTUs) in 6-well plates using FuGene 6 reagent (Roche; 3 ml FuGene/1 mg DNA). The MRTU constructs are regulated by a cis-regulating element (promoter). […] A major difference between the CIS and TRANS system is that in CIS activities of endogenous TFs are measured, whereas the TRANS assay evaluates changes in activities of exogenous, chimeric NR-Gal4 proteins. […] At the end of 24 hour incubation, total RNA was isolated using TriZol reagent (Invitrogen). The isolated RNA is then reverse-transcribed using oligo(dT) primer and Mo-MLV reverse transcriptase (Invitrogen) with DNAse I (Ambion) treatment for 30 min. The one-tenth of the produced cDNA was amplified by PCR using Taq DNA polymerase (Invitrogen) and two reporter sequence-specific primers. The PCR products were fluorescently labeled by primer extension with 6-arboxyfluorescein (6-FAM) 5'-labeled reporter sequence-specific primer (2 min at 95 C, 20 s at 68 C and 10 min at 72 C) and these products were digested with 5U of HpaI (New England Biolabs) for 2h at 37 C. The fragments were purified using Qiaquick PCR columns (Qiagen), analyzed on an ABI 3130xL genetic analyzer (Applied Biosystems) with peak positions identified by using a set of X-rhodamine (ROX)-labeled MapMarker1000 molecular weight standards (BioVentures). The raw capillary electrophoresis data was processed using Attagraph software (Attagene).

CCAAT/enhancer-binding protein beta (Homo sapiens), sequence (P17676 whole entry, looked up): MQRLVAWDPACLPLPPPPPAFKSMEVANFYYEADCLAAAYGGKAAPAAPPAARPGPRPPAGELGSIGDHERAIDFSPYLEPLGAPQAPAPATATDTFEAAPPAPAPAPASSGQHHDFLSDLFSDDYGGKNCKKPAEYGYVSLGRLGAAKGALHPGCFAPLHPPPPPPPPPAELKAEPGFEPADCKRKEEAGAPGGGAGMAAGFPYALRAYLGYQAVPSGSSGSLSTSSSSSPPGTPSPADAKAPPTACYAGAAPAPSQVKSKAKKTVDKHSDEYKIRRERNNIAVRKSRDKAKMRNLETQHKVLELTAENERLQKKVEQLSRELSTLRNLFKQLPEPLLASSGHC

SMILES	outcome	AC50
CC(=O)OC[C@H]1O[C@@](COC(C)=O)(O[C@H]2O[C@H](COC(C)=O)[C@@H](OC(C)=O)[C@H](OC(C)=O)[C@H]2OC(C)=O)[C@@H](OC(C)=O)[C@@H]1OC(C)=O	inactive	
CCCCC(CC)COC(=O)CCCCCCCCC(=O)OCC(CC)CCCC (stereo not given)	inactive	
CC1(C)C(=O)N(Br)C(=O)N1Br	inactive	
COc1ccc2sc(C(=O)Nc3nnn[nH]3)c(OC(C)C)c2c1	inactive	
Nc1cccc(N)c1	inactive	
CCCCCCCCCCCCc1ccccc1	inactive	
CCCN(C1CCN(C(=O)C2CCNCC2)CC1)[C@@H]1CCc2ccc(OC)cc2C1	inactive	
Oc1ccc2c(c1)-c1ccccc1C2		74 µM (active)
CC(C)c1cccc(C(C)C)c1N1C(=O)c2ccc(O)cc2C1=O	inactive	
Fc1ccccc1[C@@H](F)COC1CCC(Nc2ncnc3[nH]ncc23)CC1 (stereo not given in full)	inactive	
CCC(C)(C)C(=O)O[C@H]1C[C@@H](C)C=C2C=C[C@H](C)[C@H](CC[C@@H]3C[C@@H](O)CC(=O)O3)[C@H]21	inactive	
C1=CCCC=CCCC=CCC1	inactive	
Cc1ccc(N)cc1O	inactive	
CCCCCCCCO	inactive	
O=C(O)c1cccc(N(Cc2cccnc2)c2ccc(OC(F)F)c(OC(F)F)c2)c1	inactive	
O=C(CCCCCCCCc1cccnc1)N1CCC(C=C(c2ccccc2)c2ccccc2)CC1		9.03 µM (active)
CC(=O)c1ccc2c(c1)[C@H](NC(=O)c1ccc(F)cc1)[C@@H](O)C(C)(C)O2	inactive	
CCOC(=O)COc1ccc2c(c1)CC(NCC(O)c1cccc(Cl)c1)CC2 (stereo not given)	inactive	
C[C@](N)(Cc1ccc(O)c(O)c1)C(=O)O	inactive	
CCOc1cccc(-n2cc(C(=O)N3CCN(c4cc(C(=O)O)c5ccccc5c4)CC3)nc2-c2ccc(C)cc2)c1	inactive	

SMILES	outcome	AC50
COC(=O)CC(=O)OC	inactive	
CC/C(=C\C(=N/O)C(N)=O)C(C)[N+](=O)[O-] (stereo not given)	inactive	
Clc1nc(Cl)c(Cl)c(Cl)c1Cl	inactive	
Cc1c(-c2cccnc2)c2ccccc2n1CCCCC(=O)O	inactive	
CCN(C(=O)c1cc(C)cc(OC[C@H](C)Nc2ccncc2)c1)C(C)C	inactive	
CCCCCCCCCCCCCCCO	inactive	
CC(C)CCCCCCOC(=O)c1ccc(C(=O)OCCCCCCC(C)C)c(C(=O)OCCCCCCC(C)C)c1	inactive	
CC(C)(O)c1coc(S(=O)(=O)NC(=O)Nc2c3c(cc4c2CCC4)CCC3)c1	inactive	
CC(O)CN(CCN(CC(C)O)CC(C)O)CC(C)O (stereo not given)	inactive	
CCOCCOCCOCCO	inactive	
CC[C@H]1CC[C@H](NCc2cc3c(cc2OC)[C@H]2C[C@H]2C(=O)N3C)[C@H](c2ccccc2)N1		15.9 µM (active)
CC(=O)OCCC(C)C	inactive	
CCCCC(CC)COC(=O)c1ccc(C(=O)OCC(CC)CCCC)cc1 (stereo not given)	inactive	
Cn1c(=O)c2c(ncn2C)n(C)c1=O	inactive	
CC(C)=CCCC(C)=CC=O	inactive	
CC(C)CCCCCCCOC(=O)CCCCC(=O)OCCCCCCCC(C)C	inactive	
CCCCCCc1ccc(O)cc1O	inactive	
COc1ccc(/C=C/S(=O)(=O)NC(=O)c2ccc(C)cc2Cl)cc1	inactive	
CN(C)c1ccc(N=NS(=O)(=O)O)cc1	inactive	
O=c1n(CC2CO2)c(=O)n(CC2CO2)c(=O)n1CC1CO1 (stereo not given)		75.7 µM (active)
